Experimental data reported in PubChem BioAssay AID1159580 (chemical genetic matrix, 2015).
Values joined by “and” are separate entries in the source; they are usually repeats but may differ in a detail not shown here. Equal values may be shown once. Hit rate of the full screen: of about 5,500 compounds, about 2,000 (36%) were called active. Roughly 18% stayed inconclusive and do not appear here. Cut-off read from the data, not from the text of the source: active = normalized growth mostly below about 0.91 (no sharp cut-off); inconclusive = no clear call, values can overlap the other calls; inactive = mostly above about 0.92. The list shows a part of the results.

Experiment: chemical genetic growth profiling, strain panel (AID 1159580);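 note: tested at 20 µM; growth read once vehicle control cultures reached saturation at 30 °C; 1 = growth at the plate median or of vehicle wells; lower values mean less growth of the strain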
Details: S. cerevisiae deletion strains, growth OD

Measured: normalized growth

O=c1cc[nH]c(=S)[nH]1
inactive: locus YAL013W, strain DEP1, stronger effect = lower value 1.03 | locus YAL021C, strain ccr4, stronger effect = lower value 1.03 | locus YAL026C, strain drs2, stronger effect = lower value 0.987 | locus YAL030W, strain snc1, stronger effect = lower value 1 | locus YBL061C, strain skt5, stronger effect = lower value 1 | locus YBR009C, strain hhf1, stronger effect = lower value 0.964 | locus YBR021W, strain FUR4, stronger effect = lower value 1.02 | locus YBR023C, strain chs3, stronger effect = lower value 1.01 | locus YBR171W, strain sec66, stronger effect = lower value 1.01 | locus YBR229C, strain ROT2, stronger effect = lower value 1.01 | locus YBR231C, strain swc5, stronger effect = lower value 1.02 | locus YBR279W, strain paf1, stronger effect = lower value 0.997 | locus YCL011C, strain gbp2, stronger effect = lower value 0.997 | locus YCL016C, strain dcc1, stronger effect = lower value 1 | locus YCL029C, strain bik1, stronger effect = lower value 1.01 | locus YCL061C, strain MRC1, stronger effect = lower value 1.03 | locus YCL069W, strain vba3, stronger effect = lower value 1.01 | locus YCR088W, strain abp1, stronger effect = lower value 1.01 | locus YDL005C, strain med2, stronger effect = lower value 1.04 | locus YDL035C, strain GPR1, stronger effect = lower value 1.02 | locus YDL040C, strain nat1, stronger effect = lower value 1.01 | locus YDL074C, strain BRE1, stronger effect = lower value 1.03 | locus YDL101C, strain DUN1, stronger effect = lower value 1.03 | locus YDL134C, strain PPH21, stronger effect = lower value 1.02 | locus YDL185W, strain tfp1, stronger effect = lower value 1.01 | locus YDL192W, strain arf1, stronger effect = lower value 1.02 | locus YDR001C, strain nth1, stronger effect = lower value 1 | locus YDR069C, strain doa4, stronger effect = lower value 1.04 | locus YDR101C, strain arx1, stronger effect = lower value 1.01 | locus YDR137W, strain rgp1, stronger effect = lower value 1.04 | locus YDR150W, strain NUM1, stronger effect = lower value 1.01 | locus YDR159W, strain sac3, stronger effect = lower value 1.02 | locus YDR162C, strain NBP2, stronger effect = lower value 1.02 | locus YDR195W, strain ref2 1.03 | locus YDR297W, strain sur2, stronger effect = lower value 1.01 | locus YDR318W, strain mcm21, stronger effect = lower value 1.03 | locus YDR334W, strain swr1, stronger effect = lower value 1 | locus YDR335W, strain msn5, stronger effect = lower value 1.01 | locus YDR388W, stronger effect = lower value 1 | locus YDR392W, strain spt3, stronger effect = lower value 0.962 | locus YDR502C, strain sam2, stronger effect = lower value 1.03 | locus YEL003W, strain gim4, stronger effect = lower value 1 | locus YEL037C, strain rad23, stronger effect = lower value 0.991 | locus YEL061C, strain CIN8 (second series), stronger effect = lower value 1 | locus YEL061C, strain CIN8, stronger effect = lower value 1.01 | locus YER015W, strain faa2, stronger effect = lower value 1.01 | locus YER016W, strain bim1, stronger effect = lower value 1.01 | locus YER110C, stronger effect = lower value 1 | locus YER111C, strain swi4, stronger effect = lower value 1.01 | locus YER155C, strain BEM2 (second series), stronger effect = lower value 1.04 | locus YER155C, strain BEM2, stronger effect = lower value 1.01 | locus YER167W, strain BCK2, stronger effect = lower value 1.02 | locus YFR010W, strain ubp6, stronger effect = lower value 0.997 | locus YGL078C, strain dbp3, stronger effect = lower value 1.01 | locus YGL086W, strain mad1, stronger effect = lower value 1 | locus YGL167C, strain pmr1, stronger effect = lower value 1 | locus YGL173C, strain kem1, stronger effect = lower value 1.01 | locus YGL227W, strain vid30, stronger effect = lower value 1.01 | locus YGL240W, strain doc1, stronger effect = lower value 1.07 | locus YGL248W, strain PDE1, stronger effect = lower value 1.01 | locus YGL253W, strain hxk2, stronger effect = lower value 1.03 | locus YGR078C, strain PAC10, stronger effect = lower value 1.03 | locus YGR135W, strain pre9, stronger effect = lower value 1.02 | locus YGR229C, strain SMI1, stronger effect = lower value 1.03 | locus YGR252W, strain gcn5, stronger effect = lower value 1.09 | locus YHR013C, strain ard1, stronger effect = lower value 1.04 | locus YHR027C, strain rpn1, stronger effect = lower value 1 | locus YHR030C, strain SLT2, stronger effect = lower value 1.02 and 0.995 | locus YHR079C, strain IRE1 (second series), stronger effect = lower value 0.999 | locus YHR079C, strain IRE1, stronger effect = lower value 1.01 | locus YHR094C, strain hxt1, stronger effect = lower value 0.983 | locus YHR129C, strain ARP1, stronger effect = lower value 1.01 | locus YHR142W, strain chs7, stronger effect = lower value 0.987 | locus YHR200W, strain rpn10, stronger effect = lower value 1.02 | locus YIL066C, strain RNR3, stronger effect = lower value 1.03 | locus YIL073C, strain SPO22, stronger effect = lower value 1.03 | locus YIL125W, strain kgd1, stronger effect = lower value 1.01 | locus YIR030C, strain dcg1, stronger effect = lower value 1.01 | locus YJL092W, strain hpr5, stronger effect = lower value 1 | locus YJL095W, strain BCK1 (second series), stronger effect = lower value 1.01 | locus YJL095W, strain BCK1, stronger effect = lower value 1.04 and 1.01 | locus YJL115W, strain asf1, stronger effect = lower value 1.01 | locus YJL129C, strain trk1, stronger effect = lower value 1.01 | locus YJL134W, strain LCB3, stronger effect = lower value 1.01 | locus YJL154C, strain vps35, stronger effect = lower value 1.01 | locus YJL164C, strain tpk1, stronger effect = lower value 0.983 | locus YJL166W, strain qcr8, stronger effect = lower value 1.03 | locus YJL168C, strain set2, stronger effect = lower value 0.997 | locus YJL187C, strain SWE1 (second series), stronger effect = lower value 1.04 | locus YJL187C, strain SWE1, stronger effect = lower value 1.01 | locus YJR043C, strain POL32, stronger effect = lower value 1.02 | locus YJR066W, strain TOR1, stronger effect = lower value 0.917
